# This is part of a sample that, as a whole, favours compounds with a hit. Of some 83,000 tested, about 20% had one in any assay.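 How to read the values: 0–100, growth inhibition (40 = 60% inhibited); 0, no net growth; -100 to 0, cell death (-40 = 40% of starting cells died; -100 = all dead).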 A number with no mark means an inactive call. How the source made its calls: active means growth percent below 10; inactive means the rest.
# System: HL-60(TB) leukemia
# Experiment: NCI-60 one-dose screen, 48 h (100 = growth as untreated, 0 = no growth, -100 = all killed)
# Settings: 10 µM unless noted
row,SMILES,growth
1,CC(=O)OC[C@@]1(C)C2CC[C@]3(C)C(CC=C4C5CC(C)(C)CC[C@]5(C(=O)Nc5ccc(F)cc5)CC[C@]43C)[C@@]2(C)C[C@@H](OC(C)=O)[C@@H]1OC(C)=O (stereo partly specified),27.9%
2,Cc1ccc(C(=O)CSc2nnc(-c3c[nH]c4ccccc34)n2-c2ccccc2)cc1,43.3%
3,COc1ccc(-c2ccnc(SCc3cc4cc(Cl)ccc4[nH]c3=O)n2)cc1,120%
4,Cc1ccc(S(=O)(=O)N(CCn2ccnc2[N+](=O)[O-])CCn2ccnc2[N+](=O)[O-])cc1,94.6%
5,Nc1nc(-c2ccccc2)cc(-c2cc3ccccc3nc2Cl)n1,51.6%
6,O=c1[nH]c2ccccc2cc1CSc1ccccc1Nc1nccc(-c2ccc3c(c2)OCO3)n1,98%
